The values below come from PubChem BioAssay (NCATS).

Assay [1] has as its target Rap guanine nucleotide exchange factor 3 (Homo sapiens) (UniProt O95398). Kind of assay: Confirmatory qHTS for agonist of cAMP-regulated guanine nucleotide exchange factor 3 (EPAC1) (AID 1645881).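 Also: EPAC1 catalysed release of BODIPY-GDP from Rap1B seen as fluorescence loss; nearly all actives have a fitted effect of over 75% in size.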
The target in assay [2] is Rap guanine nucleotide exchange factor 4 (Homo sapiens) (UniProt Q8WZA2). As to the kind of experiment: Confirmatory qHTS for agonist of cAMP-regulated guanine nucleotide exchange factor 4 (EPAC2) (AID 1645884).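 Also: nucleotide exchange releases bodipy-GDP from Rap1 and this lowers its fluorescence; nearly all actives have a fitted effect of over 65% in size.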
Sequence of Rap guanine nucleotide exchange factor 4 (Homo sapiens) (Q8WZA2 whole entry, looked up): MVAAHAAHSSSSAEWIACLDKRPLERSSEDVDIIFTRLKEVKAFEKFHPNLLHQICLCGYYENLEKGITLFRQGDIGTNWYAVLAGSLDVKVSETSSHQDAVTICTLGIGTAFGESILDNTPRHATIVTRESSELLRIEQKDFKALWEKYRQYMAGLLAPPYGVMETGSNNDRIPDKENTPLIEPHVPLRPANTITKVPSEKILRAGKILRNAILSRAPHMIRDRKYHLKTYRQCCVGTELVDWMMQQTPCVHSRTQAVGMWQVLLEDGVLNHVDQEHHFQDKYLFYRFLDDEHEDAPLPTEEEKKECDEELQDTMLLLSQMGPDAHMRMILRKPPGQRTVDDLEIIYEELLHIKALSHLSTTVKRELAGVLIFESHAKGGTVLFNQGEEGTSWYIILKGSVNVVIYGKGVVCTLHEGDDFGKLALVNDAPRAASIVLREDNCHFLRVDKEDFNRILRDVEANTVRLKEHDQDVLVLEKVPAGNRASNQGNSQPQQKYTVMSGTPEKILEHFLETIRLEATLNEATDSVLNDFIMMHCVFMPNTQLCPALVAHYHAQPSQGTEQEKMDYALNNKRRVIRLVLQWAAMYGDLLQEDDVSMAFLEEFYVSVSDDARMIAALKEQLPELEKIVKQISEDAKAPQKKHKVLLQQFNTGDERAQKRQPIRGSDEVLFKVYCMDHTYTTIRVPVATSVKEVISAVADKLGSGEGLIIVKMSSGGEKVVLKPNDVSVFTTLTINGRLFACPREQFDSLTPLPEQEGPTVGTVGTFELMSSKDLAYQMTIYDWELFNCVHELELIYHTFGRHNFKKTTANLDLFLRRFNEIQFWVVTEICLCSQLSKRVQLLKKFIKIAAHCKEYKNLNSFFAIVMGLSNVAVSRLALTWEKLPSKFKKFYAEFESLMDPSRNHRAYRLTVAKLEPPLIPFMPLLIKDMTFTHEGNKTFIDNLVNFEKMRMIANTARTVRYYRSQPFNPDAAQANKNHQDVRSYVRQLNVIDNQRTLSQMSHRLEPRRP
In assay [3] the target is Rap guanine nucleotide exchange factor 3 (Homo sapiens) (UniProt O95398). As to the kind of experiment: Confirmatory qHTS for antagonist of cAMP-regulated guanine nucleotide exchange factor 3 (EPAC1) (AID 1645880). Also: nearly all actives have a fitted effect of over 55% in size. Also: potency is read from the fitted curve at half-maximal effect. In outline:
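Released BODIPY-GDP fluoresces less than Rap1-bound BODIPY-GDP; the signal is followed at 480/540 nm at 5-min intervals over 30 min, after 5 min at room temperature. Reactions contain 100 nM EPAC1, 250 nM RAP1B-BODIPY-GDP and 50 uM GDP; results are normalized to ATA and DMSO.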

Where “and” joins values, the source holds several entries; their conditions need not be identical. Equal values may be shown once. Records with an inconclusive call do not appear. Entries that show only a call come without a potency. Calls of active or inactive are those of the source. Calls follow the shape of the dose curve; as a rule, active = well fitted curve in the direction sought with a large enough effect; inconclusive = small, poorly fitted or top-dose-only effect, or another doubt; inactive = no such curve, though single readings can be large; an effect the other way counts as inactive or inconclusive.

Sequence of Rap guanine nucleotide exchange factor 3 (Homo sapiens) (O95398 whole entry, looked up): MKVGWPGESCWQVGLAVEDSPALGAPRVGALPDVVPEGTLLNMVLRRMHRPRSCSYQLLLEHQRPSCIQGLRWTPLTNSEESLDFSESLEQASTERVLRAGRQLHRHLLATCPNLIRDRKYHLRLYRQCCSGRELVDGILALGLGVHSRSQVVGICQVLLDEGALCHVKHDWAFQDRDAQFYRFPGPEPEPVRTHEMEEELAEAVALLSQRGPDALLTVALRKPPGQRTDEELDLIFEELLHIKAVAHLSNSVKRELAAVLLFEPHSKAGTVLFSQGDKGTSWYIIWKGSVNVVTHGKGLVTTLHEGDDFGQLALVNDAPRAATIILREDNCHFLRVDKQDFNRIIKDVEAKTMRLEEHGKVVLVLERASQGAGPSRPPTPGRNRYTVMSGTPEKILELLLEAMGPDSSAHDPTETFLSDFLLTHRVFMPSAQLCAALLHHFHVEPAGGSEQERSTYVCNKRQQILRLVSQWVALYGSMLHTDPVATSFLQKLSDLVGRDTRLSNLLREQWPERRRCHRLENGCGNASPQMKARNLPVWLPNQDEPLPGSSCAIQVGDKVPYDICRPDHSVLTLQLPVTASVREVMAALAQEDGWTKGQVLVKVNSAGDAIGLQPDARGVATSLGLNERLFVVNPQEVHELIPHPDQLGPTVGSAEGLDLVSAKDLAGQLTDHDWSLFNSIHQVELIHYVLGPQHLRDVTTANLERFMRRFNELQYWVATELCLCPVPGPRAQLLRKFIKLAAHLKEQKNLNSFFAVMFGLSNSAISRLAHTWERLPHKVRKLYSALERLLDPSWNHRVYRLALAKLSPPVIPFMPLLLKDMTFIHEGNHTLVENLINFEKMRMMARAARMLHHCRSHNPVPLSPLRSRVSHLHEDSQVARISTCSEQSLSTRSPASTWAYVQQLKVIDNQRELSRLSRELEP

Turning to `CN1CCN(CCCN2c3ccccc3Sc3ccc(C(F)(F)F)cc32)CC1`, the molecule was called inactive in assay [1] and in assay [2].

As to `CC(C)(Sc1ccc(CCN(CCCCC2CCCCC2)C(=O)NC2CCCCC2)cc1)C(=O)O`, in assay [3], the Potency was 28 µM (active) and 42.6 µM (active). Further, the molecule was classed as inactive in assay [1] and in assay [2].

For the molecule `Nc1nc2ccc(OC(F)(F)F)cc2s1`, in assay [3], the Potency entry was “inactive”. The molecule was called inactive in assay [1] and in assay [2].
